Bioassay records as filed in PubChem BioAssay.
PP5 inh = inhibitors of human protein phosphatase 5 (PP5); purified PP5c, OMFP substrate fluorescence; inhibition, % at 6.7 µM; 320,000 compounds, 0.18% hits; P53041;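 active means inhibition above the campaign's mean inhibition across all tested compounds plus 3 SD, cut at about 9.5% in these data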
PAFAH2 FP inh = inhibitors of human PAFAH2; Q99487; recombinant PAFAH2, FP-rhodamine activity probe, fluorescence polarization; inhibition, % at 3.39 µM; 340,000 compounds, 0.99% hits; AID 492956;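 active means inhibition above the mean over all tested compounds plus 3 SD, cut at about 30% in these data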;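 further: inhibitors block probe labeling of enzyme so polarization drops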
PAFAH1B2 FP inh = inhibitors of human PAFAH1B2; recombinant PAFAH1B2, FP-rhodamine activity probe, fluorescence polarization; inhibition, % at 3.39 µM; 340,000 compounds, 1.2% hits; AID 492953;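 active means inhibition above the mean of all tested compounds plus 3 SD, cut at about 24% in these data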
pPAFAH inh = inhibitors of human plasma PAF acetylhydrolase (pPAFAH). Q13093. recombinant pPAFAH, FP-rhodamine probe fluorescence polarization. inhibition, % at 3.39 µM. 330,000 compounds, 1.5% hits;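 active means inhibition above the mean inhibition across the screen plus 3 SD, cut at about 25% in these data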;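 further: inhibitors block binding of the rhodamine activity-based probe so polarization drops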
PAFAH1B3 FP inh = blocks human PAF acetylhydrolase 1B catalytic subunit 3; recombinant PAFAH1B3, FP-rhodamine probe, fluorescence polarization; 340,000 compounds, 0.28% hits; inhibition, % at 3.39 µM;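 active means inhibition above the screen-wide average of all tested compounds plus 3 SD, cut at about 25% in these data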
PP1 counter = PP1-alpha (human) inhibition in PP5 counter-screen; purified PP1alpha, OMFP fluorescence; inhibition, % at 6.7 µM; 320,000 compounds, 0.9% hits;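 active means inhibition above the mean inhibition of all tested compounds plus 3 SD, computed separately for each screening campaign, cut at about 15% in these data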
Target sequence (P62136 whole entry, looked up): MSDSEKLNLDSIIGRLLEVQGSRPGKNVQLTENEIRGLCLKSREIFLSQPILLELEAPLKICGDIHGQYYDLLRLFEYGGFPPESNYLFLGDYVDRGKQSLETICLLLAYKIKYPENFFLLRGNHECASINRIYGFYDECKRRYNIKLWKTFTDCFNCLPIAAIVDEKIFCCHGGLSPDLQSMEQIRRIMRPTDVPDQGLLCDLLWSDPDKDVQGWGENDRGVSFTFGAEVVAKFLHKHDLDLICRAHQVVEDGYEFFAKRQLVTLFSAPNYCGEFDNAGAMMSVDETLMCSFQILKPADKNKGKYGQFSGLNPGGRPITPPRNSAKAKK
Each line names hits and unclear results; the compound was inactive in the other large screens; ! = not active in a repeat. An excerpt weighted towards active compounds, which were near 3.4% of everything screened.

Cc1ccc(N2C3=C(C(=O)CC(C)(C)C3)C(c3cn(C)nc3C)C3=C2CC(C)(C)CC3=O)cc1	pPAFAH inh 26.8
c1coc(CNc2nc3ccccc3s2)c1	none
Cc1ccc(CN(C)C(=O)C2CCCN2C(=O)c2cccs2)o1 (stereo not drawn)	none
Cc1c(O)cc2c(c1O)C(=O)CC(c1ccc(O)cc1)O2 (stereo not drawn)	pPAFAH inh 32.2
CCN=c1scc(-c2ccco2)n1/N=C/c1ccc(O)cc1	none
CCN(CC(=O)Nc1ccc(OC)cc1)C(=O)c1cc(-c2cccs2)nn1-c1ccccc1	none
O=C(Nc1ccccn1)C1(c2ccccc2)CCCC1	PAFAH1B2 FP inh 25.7
Cc1ccsc1/C=N/NC(=O)c1c[nH]c2ccccc12	none
COc1cccc(-c2nn3c(-c4ccccn4)nnc3s2)c1	PP1 counter 17
Cc1csc(SCC(=O)NC(C)c2ccccc2)n1 (stereo not drawn)	none
COc1cccc(/C=C/C(=O)OCC(=O)Nc2ccc(Cl)cn2)c1	PAFAH2 FP inh 31.5
CCN(CC)CCN(C(=O)c1ccc(S(=O)(=O)N(CC)c2ccccc2)cc1)c1nc2c(OC)ccc(OC)c2s1	PAFAH1B2 FP inh 30.5
CC(C)=CCC/C(C)=C/CNC(=O)C[C@H]1C[C@H](C(=O)N(C(C)C)C(C)C)[C@@]2(C)c3[nH]c4ccc(Cl)cc4c3CCN2C1=O	none (no result: PP5 inh, PP1 counter)
O=C(N/N=C/c1ccc[nH]1)c1cccc(Br)c1	none
O=C(O/N=C1/CCSc2ccccc21)c1ccccc1	PAFAH2 FP inh 40.8
Oc1ccc(C=Nc2ccc(N3CCOCC3)cc2)c(O)c1	pPAFAH inh 25.6
COC(=O)C1=C(O)/C(=C\c2ccc(CNC(=O)C(=O)Nc3ccc(C)c(C)c3)o2)N=C1C	none
Cc1ccc(C(=O)Nc2c(C)n(C)n(-c3ccccc3)c2=O)cc1	none
O=c1c2ccccc2nc(COc2ccccc2)n1/N=C/c1cc([N+](=O)[O-])ccc1O	pPAFAH inh 26
CC(C)CN(C(=O)COC(=O)c1ccc([N+](=O)[O-])o1)C1CCS(=O)(=O)C1 (stereo not drawn)	none
C=CCOc1c(Br)cc(/C=N/Nc2ccc(C(=O)O)cc2)cc1OCC	pPAFAH inh 29.6
CCN(CC)C(=O)CSc1nc(N)c2c3c(sc2n1)CC(C)CC3 (stereo not drawn)	none
COc1ccccc1C(=O)NCC(=O)NCc1cc(=O)n(C)c(=O)n1C	none
COc1ccc(S(=O)(=O)Nc2ccc(N3CCOCC3)cc2)cc1	none
COc1cc(CNCC(C)C)cc(Br)c1OCC(=O)Nc1ccccc1	none
NC(=O)c1c(NC(=O)CSc2nnc(-c3ccco3)n2-c2ccccc2)sc2c1CCC2	pPAFAH inh 32.5
O=C1NN(c2ccc(Cl)c(Cl)c2)C(=O)/C1=C/c1ccc(-c2ccccc2C(=O)O)o1	PAFAH2 FP inh 30.4, PAFAH1B2 FP inh 26.4 (no result: PP5 inh, pPAFAH inh, PP1 counter)
CCS(=O)(=O)c1ccc(O)c(NC(=O)/C=C/c2ccc(Cl)cc2)c1	PAFAH2 FP inh 66, pPAFAH inh 28
O=C(O)C/C(=C\c1cc2c(cc1Br)OCO2)c1nc2ccccc2s1	PAFAH1B2 FP inh 73.2
O=C(NNC(=O)c1cc2ccccc2cc1O)Nc1ccc(F)cc1F	pPAFAH inh 26.2, PAFAH1B3 FP inh 28.8
Cn1c(=O)c2c(nc(NC3CCCCC3)n2CC(=O)C23CC4CC(CC(C4)C2)C3)n(C)c1=O	PAFAH1B2 FP inh 25
COc1ccc(-c2c(C)nn3c(N)c(C#N)cnc23)cc1OC	none
C[C@H](CO)N1C[C@H](C)[C@@H](CN(C)S(=O)(=O)c2ccccc2)Oc2c(NS(=O)(=O)c3ccc(F)cc3)cccc2C1=O	none (no result: PP5 inh, PP1 counter)
O=C(COC(=O)C1CC2C=CC1C2)Nc1ccc2c(c1)OC(F)(F)O2 (stereo not drawn)	PAFAH2 FP inh 46.1, pPAFAH inh 26.4
Cc1ccc(C)c(S(=O)(=O)NC(C)CCc2ccccc2)c1 (stereo not drawn)	PAFAH1B2 FP inh 28.9
COc1ccc(/C=C/C(=O)NC(=S)NNC(=O)Cc2cccs2)cc1	PP1 counter 19.6
CN(CC(=O)Nc1cccc(F)c1)CC(=O)Nc1cccc(S(=O)(=O)N2CCCCC2)c1	none
O=c1[nH]c(C2CCN(S(=O)(=O)/C=C/c3ccccc3)CC2)nc2c1nnn2Cc1ccc(F)cc1	PP1 counter 16.6
CCCc1cc(=O)n2[nH]c(C)nc2n1	none
COc1cc(C2Nc3cccc4cccc(c34)N2)ccc1O	PAFAH1B2 FP inh 25, PAFAH1B3 FP inh 37
COc1cccc(-c2coc3c(C)c4oc(=O)c(CC(=O)O)c(C)c4cc23)c1	none
CCN(CC)C(=O)CSc1ncnc2sccc12	none
Cc1ccc(CNC(=O)c2ccc(N3CCC4(CC3)CC(c3cccc(Br)c3)=NO4)c(NC(=O)c3ccc(Br)cc3)c2)cc1	none (no result: PP5 inh, PP1 counter)
